Measured values published in article PMC4336329 (PLoS ONE, 2015).
Out of some 310,000 compounds screened, about 14,000 (4.5%) showed an effect of 50% or more. Effects have a minus sign here. The entries come from a sample that favours strong results as a whole.

Molecular target: human ether-à-go-go-related gene (hERG) potassium channel (human, UniProt Q12809)
Experiment: primary screen, population patch clamp on CHO cells stably expressing hERG; higher = less effect of the substance
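Further: peak tail current of the secondary pulse compared with the same well before compound.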

human ether-à-go-go-related gene (hERG) potassium channel, sequence (Q12809 whole entry, looked up): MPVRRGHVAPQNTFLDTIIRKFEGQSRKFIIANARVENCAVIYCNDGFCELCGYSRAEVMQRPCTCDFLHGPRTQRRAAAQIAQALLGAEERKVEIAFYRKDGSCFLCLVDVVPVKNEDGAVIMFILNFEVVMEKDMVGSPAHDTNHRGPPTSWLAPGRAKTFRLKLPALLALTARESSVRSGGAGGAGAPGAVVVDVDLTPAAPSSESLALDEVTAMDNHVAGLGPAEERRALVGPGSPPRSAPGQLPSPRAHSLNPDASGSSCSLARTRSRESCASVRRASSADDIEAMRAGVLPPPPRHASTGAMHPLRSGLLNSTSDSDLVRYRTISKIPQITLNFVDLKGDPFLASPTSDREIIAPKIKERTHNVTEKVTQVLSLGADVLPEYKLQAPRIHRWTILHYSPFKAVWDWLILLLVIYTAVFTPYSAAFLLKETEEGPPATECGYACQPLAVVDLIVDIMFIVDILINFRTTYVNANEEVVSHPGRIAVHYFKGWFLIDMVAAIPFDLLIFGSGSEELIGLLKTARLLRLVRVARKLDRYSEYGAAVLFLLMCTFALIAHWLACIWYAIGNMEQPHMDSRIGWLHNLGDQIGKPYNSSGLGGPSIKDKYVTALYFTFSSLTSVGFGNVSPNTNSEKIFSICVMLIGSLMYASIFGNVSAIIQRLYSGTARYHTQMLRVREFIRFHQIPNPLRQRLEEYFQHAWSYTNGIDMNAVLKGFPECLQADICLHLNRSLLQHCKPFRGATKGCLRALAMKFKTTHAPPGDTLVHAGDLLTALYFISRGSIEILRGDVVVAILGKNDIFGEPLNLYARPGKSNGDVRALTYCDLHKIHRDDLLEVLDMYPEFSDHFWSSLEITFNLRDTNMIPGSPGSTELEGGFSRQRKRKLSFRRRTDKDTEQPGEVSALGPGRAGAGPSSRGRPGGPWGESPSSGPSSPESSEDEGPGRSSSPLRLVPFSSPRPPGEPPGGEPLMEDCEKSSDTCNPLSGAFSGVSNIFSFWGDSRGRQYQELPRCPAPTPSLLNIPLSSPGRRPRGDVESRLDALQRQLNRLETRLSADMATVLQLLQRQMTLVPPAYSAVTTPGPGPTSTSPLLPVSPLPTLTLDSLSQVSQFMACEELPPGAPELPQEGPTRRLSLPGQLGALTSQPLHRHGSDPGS

SMILES	hERG current change (%, negative = inhibition) at 10uM
CCCCCCN1C=C/C(=C\C=C(C#N)C#N)c2ccccc21	-37.4%
CC(C)CC(NC(=O)CCC(=O)OCC(=O)[C@@]1(O)CCC2[C@@H]3CCC4=CC(=O)C=C[C@]4(C)C3[C@@H](O)C[C@@]21C)C(=O)O (stereo partly drawn)	0.23%
CCOc1ccc(OCC(=O)NCCc2nc3ccccc3[nH]2)cc1	-34.6%
COc1ccccc1N=Nc1c(O)[nH]c2ccc(Br)cc12	14.2%
O=C1CCC(C(=O)N(CCO)Cc2ccccc2)CN1CC1CCCCC1 (stereo not drawn)	11.7%
CCOc1ccc(Cl)cc1CNCCNCCO.Cl	24.3%
O=C(Cc1ccccc1)NCC(=O)N/N=C/c1ccc(C(=O)O)cc1	12.3%
NC(=O)N/N=C/c1cn(-c2ccccc2)nc1-c1cccs1	-38.8%
Cc1ccsc1CN(C)C(=O)c1cc(S(=O)(=O)N2CCOCC2)ccc1N1CCCC1	-40.5%
Cc1ccc(NC(=O)CCn2cnc3ccccc3c2=O)c(C)c1	6.65%
CC1CCCN(C(=O)c2ccc(Br)c(S(=O)(=O)N3CCOCC3)c2)C1 (stereo not drawn)	-7.24%
COc1cc2c(cc1OC)C(C)N(C(=O)C1COc3ccccc3O1)CC2 (stereo not drawn)	-35.3%
CC1CCCCN1C(=O)CSc1nnc(-c2ccco2)o1 (stereo not drawn)	2.08%
CCCCn1c(NC(=O)c2ccc(Br)o2)c(C(=O)OCC)c2nc3ccccc3nc21	-53.8%
CCN(CC)CCN=Cc1c(O)n(Cc2ccccc2)c(=O)[nH]c1=O [14739636]	-31.3%
CC(=O)N1CCN=C1SCc1ccccc1	19.1%
C=CCn1c(SC2CCOC2=O)nc2sc(C)c(C)c2c1=O (stereo not drawn)	-11.2%
Cc1ccc(S(=O)(=O)N(C)c2ccc(C(=O)NCCc3ccccc3)cc2)cc1	-6.94%
COc1ccccc1NC(=O)N(Cc1ccco1)Cc1cc2ccc(C)c(C)c2[nH]c1=O	8.85%
CCOc1ccc(N2CC(C(=O)NCCCc3ccccc3)CC2=O)cc1 (stereo not drawn)	-51.2%
Cc1cc(N2CCN(c3ccccc3)CC2)n2nnnc2n1	-3.56%

SMILES	hERG current change (%, negative = inhibition) at 10uM
CN1CCN(c2nc(-c3ccc(Br)cc3)nnc2-c2ccccc2)CC1	-63.5%
CCOc1ccc(C(O)Cn2c(=N)n(CCN3CCCCC3)c3ccccc32)cc1.Cl (stereo not drawn)	-77.2%
Cc1cccc(N(C(=O)CNC(=O)c2cccs2)C(C(=O)NC2CCCC2)c2cccnc2)c1 (stereo not drawn)	1.66%
O=C(NCCCN1CCN(c2cccc(Cl)c2)CC1)c1ccc(N2CCCC2=O)cc1	-26.4%
Cc1noc(C)c1CSCC(=O)N1CCN(c2ccc([N+](=O)[O-])cc2)CC1	-76.8%
O=C(CNS(=O)(=O)c1ccccc1)N1CCN(Cc2ccccc2)CC1	5.89%
Cn1c(=O)c2c(ncn2CCOc2ccc(F)cc2)n(C)c1=O	12.3%
CCCNC(=O)C(=O)N/N=C/c1ccc(OCc2ccccc2)cc1	26.9%
C[N+](C)(C)CCN(Cc1ccc(Cl)cc1)c1ccccn1.[I-]	-14.4%
COc1cccc(C(=O)COC(=O)COc2c(C)cc(C)cc2C)c1	1.18%
Cc1ccc(CSC2=NCCN2C(=O)c2ccc([N+](=O)[O-])cc2)cc1	-42.9%
COc1ccc(N(C)S(=O)(=O)c2ccc(Cl)c(C(=O)NCC(C)(C)N3CCOCC3)c2)cc1	-41.5%
N#Cc1ccc(S(=O)(=O)NC2CCN(Cc3ccccc3)CC2)cc1	-31.8%
Cc1csc(Sc2nc3c(c(=O)[nH]c(=O)n3C)n2CCCc2ccccc2)n1	12.2%
Cl.O=C(NCCOC(=O)c1ccc(C(=O)OCCNC(=O)c2cccnc2)s1)c1cccnc1	7.73%
O=C(NC(=O)N1CCN(c2ccc([N+](=O)[O-])cn2)CC1)c1ccccc1F	-24.5%
CN(C)c1ccc(/C=N/NC(=O)c2cccc(N3CCCC3=O)c2)cc1	12.7%
CC(CCc1ccccc1)NC(=O)CN1CCN(Cc2ccc(Cl)cc2)C1=O (stereo not drawn)	-53.2%
Fc1ccc(CNCCc2ccccc2F)cc1	-2.59%
OCCOCCn1c(C(CO)Nc2nc(-c3cccc(Br)c3)cs2)nc2ccccc21 (stereo not drawn)	-12.5%
Cc1ccc(C(=O)Nc2cccc(C(F)(F)F)c2)cc1Nc1ncnc2nc[nH]c12	-60.2%
